A short description of this test: chemical genetic growth profiling, strain panel (AID 1159580).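 Also: tested at 20 µM; growth read once vehicle control cultures reached saturation at 30 °C; 1 = growth at the plate median or of vehicle wells; lower values mean less growth of the strain.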 Conditions: S. cerevisiae deletion strains, growth OD.

The campaign covered roughly 5,500 compounds. About 2,000 (36%) were called active. Another 18% or so got no clear call; they are omitted. Some of the results follow. A number with no mark means an inactive call. Rule as the data show it: active = normalized growth mostly below about 0.91 (no sharp cut-off); inconclusive = no clear call, values can overlap the other calls; inactive = mostly above about 0.92.

Regarding `CC(C)C[C@H]1C(=O)N2CCC[C@H]2[C@]2(O)O[C@](NC(=O)[C@@H]3C=C4c5cccc6[nH]c(Br)c(c56)C[C@H]4N(C)C3)(C(C)C)C(=O)N12`, the normalized growth is 0.741 (active) (locus YAL040C, strain CLN3, hits give low values); 0.996 (locus YDR150W, strain NUM1, hits give low values); 1.02 (locus YDR363W, strain ESC2, hits give low values); 1.03 (locus YER002W, strain NOP16, hits give low values); 1.01 (locus YMR263W, strain SAP30, hits give low values); 1.03 (locus YNL128W, strain TEP1, hits give low values). Further, the normalized growth was 0.974 (locus YNL153C, strain GIM3, hits give low values); 1.04 (locus YNL175C, strain NOP13, hits give low values); 1.01 (locus YNL197C, strain WHI3, hits give low values); 1.01 (locus YNL224C, strain SQS1, hits give low values); 1.03 (locus YOR083W, strain WHI5 (second series), hits give low values); 0.989 (locus YPL241C, strain CIN2, hits give low values).

The record behind these values is PubChem BioAssay AID1159580 (chemical genetic matrix, 2015).
